# Screens from PubChem BioAssay.
# In the library only some 4.2% were active in any assay of this set; here they are far more common.
# SW480 rerep: inducers of DNA re-replication in SW480 colon cancer cells. SW480 DNA re-replication, Hoechst DNA content imaging, 48 h. Potency, µM (top dose mostly 46.1 µM), without a hit: at the top dose re-replication activation, most hits filed as activators. hit rate 1.8% among 340,000. AID 624297; also: % of control where 0% means no effect; nearly all actives have a fitted effect of over 55% in size
#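 250 cells/well; 23 nL cpd via pin tool; 48 hr, 37 C, 5% CO2; Hoechst 40 min; imager read of total nuclear intensity, ex 405/em 500-530 nm.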
# MCF10A rereplic: inducers of DNA re-replication in MCF 10A breast cells; MCF 10A DNA re-replication, Hoechst nuclear intensity, 48 h; Potency, µM (top dose mostly 46.1 µM), for the others: at the top dose activity, positive = re-replication, usual class: activators; hit rate 2.9% among 350,000; also: % of control where 0% means no effect; nearly all actives have a fitted effect of over 50% in size
# Mito fusion yeast: inhibitors of mitochondrial division or activators of mitochondrial fusion; hit rate 0.23% among 320,000; Potency, µM (series often up to 46.1 µM), without a hit: at the highest dose growth rescue (activation), most hits filed as activators; S. cerevisiae fusion-defective mutant growth rescue, CellTiterGlo 48 h; also: % of control where 0% means no effect; nearly all actives have a fitted effect of over 45% in size
#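 S. cerevisiae fusion-defective temperature-sensitive mutants (e.g. fzo1-1, mgm1-5) grown 48 h at 37C in YPEG (ethanol/glycerol non-fermentable) medium with 23 nl compound per well; growth rescue read as CellTiterGlo luminescence.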
# Integrin act MD: activates integrin-mediated alleviation for muscular dystrophy | alpha7betagal myoblasts, beta-gal FDG fluorescence, 48 h | hit rate 0.064% among 350,000 | Potency, µM (doses to about 38.3 µM), inactives show at the highest dose activation, hits mostly activators;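 also: 100% = response of the positive control SU9516; nearly all actives have a fitted effect of over 60% in size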
#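 alpha7betagal+/- myoblasts (passage 13, 250/well) treated 48 h at 37C with compounds at 1:260 dilution of DMSO stock. Lysed, then beta-galactosidase activity read as FDG fluorescence (ex 480/em 540) after 30 min, with pre-read for autofluorescence.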
# AT treatment: potential ataxia-telangiectasia treatments restoring KAP-1 phosphorylation; F2112 A-T fibroblasts, KAP-1 phosphorylation AlphaLISA; neocarzinostatin DNA damage 30 min before lysis; AID 485349; Potency, µM (titrated, usually from 57.5 µM), for inactives: at the top dose activation, actives largely listed as activators; hit rate 0.19% among 320,000; also: % of control where 0% means no effect; nearly all actives have a fitted effect of over 45% in size
#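 ATM-like activity read as KAP-1 phosphorylation via AlphaLISA donor/acceptor antibody pairs after lysis and 6 hr at 25C. Cells were ATM-null patient fibroblasts (F2112, hTERT), dosed 60 min, then exposed to the DSB inducer NCS for 30 min.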
# Numbers without * were called inactive; ? = inconclusive; / = not tested or not shown; [ ] = dose if it differs, or a comment. Calls follow the shape of the dose curve; as a rule, active = well fitted activation curve with a large enough effect; inconclusive = small, poorly fitted or top-dose-only effect; inactive = no such curve, though single readings can be large or run the other way. Potency is read from the fitted curve at half-maximal effect.
SMILES,SW480 rerep,MCF10A rereplic,Mito fusion yeast,Integrin act MD,AT treatment
Cc1ccn2cc(CSc3ccccc3)nc2c1,-5%,3%,0%,10%,-2%
COc1cc(SC)ccc1C(=O)Nc1nc2ccccc2[nH]1,-2%,10%,-54%,-13%,10%
Cc1cc(NC(=O)c2ccc([N+](=O)[O-])o2)ccc1NC(=O)c1ccco1,2.3µM*,?,0%,-58%,34%
O=C(NN1C(=O)NC2(CCCCC2)C1=O)c1cccs1,4%,-4%,/,20%,0%
CC/C(O)=C1\C(=O)CC(C)(C)CC1=Nc1ccccc1C,-695%,7%,11µM*,26%,0%
Cc1ccc(N2CC(C(=O)Nc3cc(S(=O)(=O)N4CCCCC4)ccc3C)CC2=O)cc1 (stereo not drawn),/,/,/,-21%,/
CCOc1ccc(C2Nc3ccc4ccccc4c3-c3c2c(=O)oc2ccccc32)cc1 (stereo not drawn),?,5.2µM*,0%,-6%,2%
Cc1cccc(NC(=O)C2CCCN(S(=O)(=O)c3ccc4[nH]c(=O)ccc4c3)C2)c1 (stereo not drawn),-11%,0%,-3%,-4%,-6%
Cc1ccc(NC(=O)C(NC2CCCc3ccccc32)c2ccccc2)cc1Cl (stereo not drawn),?,1.3µM*,?,-32%,9%
CCOC(=O)c1cc(-c2ccccc2)n(CCC(=O)N2CCN(c3ccc(OC)cc3)CC2)c1C,4%,26µM*,25%,-22%,-4%
CN(C1=C(NC(=O)c2ccccc2)C(=O)c2ccccc2C1=O)C1CCS(=O)(=O)C1 (stereo not drawn),?,23µM*,-5%,-63%,3%
Cc1ccc(-c2csc3ncnc(N4CCN(Cc5ccccc5)CC4)c23)cc1,2%,?,0%,11%,10%
CCNc1ccc(Br)cc(C(=O)/C=C/c2c(Cl)cccc2Cl)c1=O,?,23µM*,7%,-21%,14%
O=C(N/N=C/c1ccncc1)c1cc(C2CC2)nc2ccccc12,-8%,-6%,0%,10%,8%
Cc1ccc(N2CCN(C(=O)c3nn(C)c4c3CS(=O)(=O)c3ccccc3-4)CC2)c(C)c1,?,-1%,11µM*,-18%,-9%
O=C(/C=C/c1ccccc1)c1ccccc1,?,?,-2%,/,1%
CCN(CC)C1CCN(Cc2cn[nH]c2-c2ccc(OC)c(F)c2)C1 (stereo not drawn),4.1µM*,2%,1%,-8%,3%
Cc1ccc(S(=O)(=O)NC(=NC(C)C)c2ccccc2)cc1,?,0.52µM*,6%,10%,-1%[11.5 µM]
COc1ccc(C2CC(c3ccc(Cl)cc3)=NN2C(=O)c2cccc([N+](=O)[O-])c2)cc1 (stereo not drawn),-1%,-4%,19%,-2%,4%
C#CCN(C[C@@H]1[C@@H](OC(=O)NCC2CCCCC2)[C@@H](OC(=O)NCC2CCCCC2)Cn2c(=O)n(CCCCCC)c(=O)n21)S(=O)(=O)c1ccc(C)cc1,/,/,/,-2%,/
CCCC(=O)NC(c1ccc(OC)c(OC)c1)c1cc(Cl)c2cccnc2c1O (stereo not drawn),1.8µM*,8.2µM*,7%,-24%,-4%
O=C(N/N=C/c1ccccc1O)c1cc[n+]([O-])cc1,26µM*,?,2%,?,-8%
COc1cc(C(C[N+](=O)[O-])c2c(N)n(C)c(=O)n(C)c2=O)ccc1O (stereo not drawn),?,18µM*,13%,-51%,27%
CC(C)=CC(=O)Nc1ccc(S(=O)(=O)Nc2ccccn2)cc1,-1%,3%,0%,1%,6%
COC(=O)c1ccc(Cn2c(O)c(N=NC(N)=S)c3ccccc32)o1,23µM*,1%,8%,21%,18%
SMILES,SW480 rerep,MCF10A rereplic,Mito fusion yeast,Integrin act MD,AT treatment
CCCC(c1nnnn1Cc1ccco1)N1CCN(c2ccccc2)CC1 (stereo not drawn),-3%,-6%,-5%,-12%,-1%[11.5 µM]
Cc1ccc(-c2cc(-c3cccc(F)c3)n[nH]2)c(O)c1,9%,?,?,9%,4%
C=CCn1c(SCC(=O)Nc2ccccc2OC)nnc1-c1ccccn1,18µM*,?,4%,13%,1%
CC1CC/C(=C\c2ccc3c(c2)OCO3)C(=O)/C1=C/c1ccc2c(c1)OCO2 (stereo not drawn),?,7.3µM*,-1%,-61%,-1%
CC(C)Oc1cccc(C(=O)Nc2ccc(N3CCN(C)CC3)cc2)c1,3%,2%,14%,0%,3%
CC(C)CCN1CCC(CN2C(=O)C(=O)NC[C@@H]2Cc2ccccc2)CC1,9%,7%,/,5%,/
O=C(OCC(=O)N1CCNC1=O)c1ccccc1Cl,/,/,/,10%,/
CCOc1ccccc1Nc1cc(C)nc2ccc(C)cc12,-3%,?,/,-26%,/
COc1ccc(OCCSc2nnc3sc4ccccc4n23)cc1,?,6.5µM*,-2%,-4%,0%
COc1ccc2c(c1)OC[C@H]1[C@H]2N2C(=O)c3cc(OC)ccc3NC(=O)[C@@]2(C)[C@H]1c1ccccc1,?,16µM*,-20%,-19%,12%
CN1CCN(CC(O)COc2ccccc2)CC1 (stereo not drawn),-1%,-2%,-1%,-11%,3%
COc1ccc(-c2sc3ccccc3c2C#CC2(O)CCCCC2)cc1,?,?,?,18%,32µM*
Cc1ccnc(NS(=O)(=O)c2ccc(NS(=O)(=O)c3ccc([N+](=O)[O-])cc3)cc2)n1,-71%,-15%,2%,9%,-5%
CCCOc1ccc(CCc2n[nH]c(=S)n2Cc2ccccc2)cc1,2%,21µM*,-12%,-12%,31%
O=c1cc(N2CCN(c3ccccc3Cl)CC2)[nH]c(=O)n1Cc1ccc(F)cc1,?,2.1µM*,-3%,-19%,-2%
Cc1nc2ccccc2c(=O)n1/N=C/c1ccc(O)c(O)c1O,-8%,-5%,6%,-10%,1%
N#CCSc1nc2c(c(C3CC=CCC3)c1C#N)CCC2 (stereo not drawn),0%,21µM*,?,12%,4%
COc1cc(OC)c(C(=O)Nc2cc(Cl)ccc2-n2cncn2)cc1OC,5.2µM*,-16%,4%,6%,-10%
O=C(O)/C=C/c1cn(Cc2ccccc2Cl)nc1-c1ccccc1,-4%,4%,21%,15%,10µM*
CN(Cc1ccccc1)C1CCN(Cc2ccccc2[N+](=O)[O-])CC1,4%,?,13%,-30%,-3%
C=CCn1c2ccccc2c(=O)c2cc(C#Cc3cc(OC)cc(OC)c3)ccc21,6.5µM*,?,8%,7%,?
